Results on eight molecules are retold here after PubChem BioAssay.

The source made the active and inactive calls.

The nature of assay [1]: E. coli DRC41 culture turbidity changes, primary screen, E. coli filamentation inducer project, strain DRC41, OD650, 48 h (AID 1152).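 Note: E. coli MC1000 strain DRC41 lacking acrAB efflux pump and sulA.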 The following applies: E. coli DRC41 (acrAB sulA), higher = more signal, called active from +8 up or from −8 down.
A short description of assay [2]: small-molecule binders of probe aLefty1, primary screen, biochemical, small-molecule microarray, 635/667 nm fluorescence (AID 1153).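 Note: score merges spot fluorescence with signal-to-noise ratio from the scanned slide images.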 The conditions noted are these: higher = more signal.
Assay [3] is described as follows: PSAC antagonists in infected red cells, primary screen, cell-based, P. falciparum Indochina, OD700, 1 h (AID 1154). The following applies: P. falciparum Indochina infected RBC osmotic lysis, higher = more signal, called active from +8 up or from −8 down.
Assay [4] is described as follows: PSAC antagonists in infected red cells, primary screen, cell-based, P. falciparum Indochina, OD700, 2 h (AID 1155).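 Note: lysis reports solute entry through the parasite surface anion channel PSAC; channel blockers reduce lysis of infected cells.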 The following applies: P. falciparum Indochina infected erythrocytes, osmotic lysis OD700; higher = more signal, called active from +8 up or from −8 down.
The nature of assay [5]: osmotic lysis modulators in infected erythrocytes, primary screen, PSAC antagonist project, cell-based, P. falciparum Indochina, OD700, 3 h (AID 1156). The conditions noted are these: higher = more signal, called active from +8 up or from −8 down.
Assay [6] can be described thus: PSAC antagonists in infected red cells, primary screen, cell-based, P. falciparum Indochina, OD700, 18 h (AID 1157). The following applies: P. falciparum Indochina infected erythrocytes, osmotic lysis OD700, 18 h; higher = more signal, called active from +8 up or from −8 down.
A short description of assay [7]: modulators of S6 phosphorylation in cells, primary screen, cell-based, A549, cytoblot, luminescence, serum-stimulated (AID 1158).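 Note: serum-stimulated A549 lung adenocarcinoma cells; signal is phosphorylated S6 detected by cytoblot immunostaining with HRP secondary.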 The following applies: A549 phospho-S6 cytoblot, 5 h, higher = more signal.
Assay [8] addresses NADPH oxidase 2 (Homo sapiens) (UniProt P04839). The assay is described as follows: NOX2-dependent H2O2 signal modulators, primary screen, NOX inhibitor project, cell-based, HEK293-NOX2, PMA-stimulated, Amplex Red fluorescence (AID 1159). Note: test concentration not given here. The following applies: 45 min, higher = more signal, called active from +8 up or from −8 down.
For assay [9], the target named is NADPH oxidase 4 (Homo sapiens) (UniProt Q9NPH5). The assay is described as follows: NOX4-dependent H2O2 signal modulators, primary screen, NOX inhibitor project, cell-based, HEK293-NOX4, tetracycline-induced, Amplex Red fluorescence (AID 1160). The following applies: 45 min, higher = more signal, called active from +8 up or from −8 down.
For assay [10], the target named is NADPH oxidase 5 (Homo sapiens) (UniProt Q96PH1). The assay is described as follows: NOX5-dependent H2O2 signal modulators, primary screen, NOX inhibitor project, cell-based, HEK293-NOX5, Amplex Red fluorescence (AID 1161). The following applies: HEK293-NOX5, ionomycin, 45 min, higher = more signal.
A short description of assay [11]: A549 cell viability effects, profiling panel, calcein-AM fluorescence, 48 h, basal (AID 1162). Note: test concentration not given here. The conditions noted are these: higher = more signal.
Assay [12] in a line: adipocyte viability effects, profiling panel, cell-based, 3T3-L1 adipocytes, calcein-AM fluorescence, 48 h, basal (AID 1163). Note: test concentration not given here. The conditions noted are these: 3T3-L1 adipocytes viability, higher = more signal.
Assay [13] in a line: HepG2 cell viability effects, profiling panel, calcein-AM fluorescence, 48 h, basal (AID 1164). Note: test concentration not given here. The conditions noted are these: higher = more signal.
Assay [14] in a line: MM1S cell viability effects, profiling panel, calcein-AM fluorescence, 48 h, basal (AID 1165).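 Note: viability of MM1S multiple myeloma cells under basal unstimulated conditions; test concentration not given here.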 The following applies: higher = more signal.
Assay [15] in a line: basal RPMI8226 viability, no added stimulus, profiling panel, cell-based, calcein-AM fluorescence, 48 h, PK04 Diversity Set (AID 1166).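 Note: cells grown under basal conditions without added stimulus; test concentration not given here.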 The conditions noted are these: RPMI8226 myeloma viability, higher = more signal.
Assay [16] can be described thus: basal HepG2 mitochondrial membrane potential changes, profiling panel, cell-based, JC-1 fluorescence, 24 h, 100 nL compound (AID 1167). Note: test concentration not given here. The conditions noted are these: higher = more signal.
Assay [17] is described as follows: basal 3T3-L1 adipocyte mitochondrial potential changes, profiling panel, cell-based, JC-1 fluorescence, 3T3-L1 adipocytes, 24 h, 100 nL compound (AID 1168). Note: test concentration not given here. The conditions noted are these: JC-1 mitochondrial fluorescence, higher = more signal, called active from +8 up or from −8 down.
Assay [18] is described as follows: basal RPMI8226 mitochondrial membrane potential changes, profiling panel, cell-based, JC-1 fluorescence, 24 h, 100 nL compound (AID 1169). Note: test concentration not given here. The following applies: RPMI8226 myeloma, JC-1 mitochondrial potential fluorescence, higher = more signal.
The nature of assay [19]: basal MM1S mitochondrial membrane potential changes, profiling panel, cell-based, JC-1 fluorescence, 24 h, 100 nL compound (AID 1170). Note: test concentration not given here. The following applies: higher = more signal.
The nature of assay [20]: A549 lung cancer cell viability effects, profiling panel, resazurin fluorescence, 24 h, PK04 Diversity Set (AID 1171). Note: test concentration not given here. The following applies: higher = more signal, called active from +8 up or from −8 down. (The colour change of resazurin is a common sign of viable cells or microbes.)

NADPH oxidase 2 (Homo sapiens), sequence (P04839 whole entry, looked up): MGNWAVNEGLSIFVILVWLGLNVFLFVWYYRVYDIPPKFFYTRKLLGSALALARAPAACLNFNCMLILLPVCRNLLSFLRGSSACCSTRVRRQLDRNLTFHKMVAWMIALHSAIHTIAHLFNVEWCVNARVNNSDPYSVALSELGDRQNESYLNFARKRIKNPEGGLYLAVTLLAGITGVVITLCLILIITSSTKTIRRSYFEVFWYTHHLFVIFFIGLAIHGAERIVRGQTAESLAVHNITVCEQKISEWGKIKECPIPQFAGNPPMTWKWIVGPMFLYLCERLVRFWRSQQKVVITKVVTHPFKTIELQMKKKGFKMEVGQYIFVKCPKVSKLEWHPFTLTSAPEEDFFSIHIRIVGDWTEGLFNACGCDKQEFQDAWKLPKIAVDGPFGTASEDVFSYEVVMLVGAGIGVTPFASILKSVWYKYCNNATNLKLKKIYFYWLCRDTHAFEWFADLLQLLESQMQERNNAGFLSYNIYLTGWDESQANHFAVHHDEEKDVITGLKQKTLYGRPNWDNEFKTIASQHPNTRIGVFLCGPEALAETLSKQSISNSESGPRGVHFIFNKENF
NADPH oxidase 4 (Homo sapiens), sequence (Q9NPH5 whole entry, looked up): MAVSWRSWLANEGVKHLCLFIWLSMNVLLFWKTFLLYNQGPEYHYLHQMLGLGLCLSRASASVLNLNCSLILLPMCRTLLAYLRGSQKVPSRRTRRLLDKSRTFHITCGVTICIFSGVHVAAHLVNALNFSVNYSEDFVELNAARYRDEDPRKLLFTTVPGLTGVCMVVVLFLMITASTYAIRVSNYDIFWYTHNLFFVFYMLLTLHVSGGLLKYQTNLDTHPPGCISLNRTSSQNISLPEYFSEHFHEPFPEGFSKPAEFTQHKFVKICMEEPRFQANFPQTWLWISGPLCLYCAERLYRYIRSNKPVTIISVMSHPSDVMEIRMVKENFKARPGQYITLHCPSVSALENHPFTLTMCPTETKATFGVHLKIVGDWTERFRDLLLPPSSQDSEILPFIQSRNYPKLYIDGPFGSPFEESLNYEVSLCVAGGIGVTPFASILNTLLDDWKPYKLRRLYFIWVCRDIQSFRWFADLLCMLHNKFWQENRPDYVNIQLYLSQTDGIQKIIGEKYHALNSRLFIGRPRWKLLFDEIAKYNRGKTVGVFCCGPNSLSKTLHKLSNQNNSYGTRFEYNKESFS
NADPH oxidase 5 (Homo sapiens), sequence (Q96PH1 whole entry, looked up): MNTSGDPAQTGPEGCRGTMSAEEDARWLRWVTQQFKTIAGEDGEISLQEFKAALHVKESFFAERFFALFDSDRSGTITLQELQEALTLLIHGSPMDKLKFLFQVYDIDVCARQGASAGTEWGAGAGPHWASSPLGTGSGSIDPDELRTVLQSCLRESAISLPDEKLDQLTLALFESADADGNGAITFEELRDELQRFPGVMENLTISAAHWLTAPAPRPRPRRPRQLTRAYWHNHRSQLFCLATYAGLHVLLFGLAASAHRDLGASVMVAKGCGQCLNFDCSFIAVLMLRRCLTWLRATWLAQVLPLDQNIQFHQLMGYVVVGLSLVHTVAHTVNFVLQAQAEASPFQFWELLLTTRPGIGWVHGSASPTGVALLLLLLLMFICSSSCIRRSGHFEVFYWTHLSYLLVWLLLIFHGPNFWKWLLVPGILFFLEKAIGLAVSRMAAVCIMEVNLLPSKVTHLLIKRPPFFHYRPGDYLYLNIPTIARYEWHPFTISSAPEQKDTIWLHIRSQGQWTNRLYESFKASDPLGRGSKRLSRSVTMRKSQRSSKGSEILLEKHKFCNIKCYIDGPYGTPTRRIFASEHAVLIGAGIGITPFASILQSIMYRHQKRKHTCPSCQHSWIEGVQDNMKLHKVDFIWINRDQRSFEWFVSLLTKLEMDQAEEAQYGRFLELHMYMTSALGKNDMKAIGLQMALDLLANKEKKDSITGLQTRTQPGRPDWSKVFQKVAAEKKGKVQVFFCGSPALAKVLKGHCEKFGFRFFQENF

In the case of `C=CCC(OC(C)=O)[C@@H]1[C@@H](N(Cc2ccc(-c3cccc(C(F)(F)F)c3)o2)C(=O)c2ccc(C)cc2)c2cc(OCCCO)ccc2N1C(=O)c1ccc2ccccc2n1` (stereo not given in full), the z-score in [1] was 1.55 (inactive); in assay [3], 1.97 (inactive); in [4], 0.435 (inactive); in assay [5] it was -0.225 (inactive); in assay [6], 0.0644 (inactive); in [7], -0.218. The z-score was -0.0312 (inactive) in assay [8]; 0.95 (inactive) in assay [9]; 2.06 in assay [10]; 1.03 in [11]; 0.27 in assay [12]; 1.91 in assay [13]. The z-score in assay [14] is -0.0472; in assay [15], -0.526; in assay [16], 2.67; in [17] it was -0.351 (inactive); in assay [18], 0.962; in [19], -0.165. For the same molecule, the z-score in assay [20] is 0.16 (inactive). The molecule further came in with a composite z-score in assay [2] of 0.235.
Consider `CCCCCCCCCCC(O)C1C=CC2C(=O)N(c3ccccc3)C(=O)C2N1Nc1ccc([N+](=O)[O-])cc1` (stereo not given), for which the z-score was -1.14 (inactive) in assay [1]; 5.24 (inactive) in [3]; 2.56 (inactive) in assay [4]; -1.8 (inactive) in [5]; 2.11 (inactive) in assay [6]; -0.235 in assay [7]. Also, the z-score in assay [8] is 0.309 (inactive); in assay [9] it was -0.243 (inactive); in [10], 0.627; in [11] it was -2.28; in assay [12], -0.581; in assay [13], -1.82. In addition, the z-score is -3.31 in [14]; -4.22 in assay [15]; -2.87 in [16]; 0.656 (inactive) in assay [17]; -1.13 in assay [18]; -1.66 in assay [19]. For the same molecule, the z-score in [20] is 0.381 (inactive). Also, in [2], the composite z-score is 0.315.
For the molecule `C#C[C@H](O[Si](C#CCCCCCC)(C(C)C)C(C)C)c1ccccc1`, the z-score is 0.79 (inactive) in assay [1]; 0.486 (inactive) in assay [3]; -0.227 (inactive) in assay [4]; -0.177 (inactive) in assay [5]; 0.433 (inactive) in [6]; 0.482 in assay [7]. Besides, the z-score was -1.09 (inactive) in assay [8]; -0.782 (inactive) in assay [9]; -1.97 in assay [10]; 0.303 in assay [11]; 0.102 in assay [12]; -0.616 in assay [13]. Besides, the z-score in [14] was 0.665; in assay [15] it was 0.528; in assay [16] it was 0.0244; in [17] it was -0.324 (inactive); in assay [18], 0.179; in assay [19] it was -0.772. Besides, in [20], the z-score is 0.815 (inactive). Also, in assay [2], the composite z-score was -0.468.
Consider `O=C1OCCC=C[C@H]2OC34C=CCN(CCN5CCOCC5)C(=O)[C@H]3N(CCO)C(=O)[C@@H]4C12` (stereo not given in full), for which the z-score in [1] was -0.392 (inactive); in [3] it was 0.329 (inactive); in assay [4], 0.392 (inactive); in assay [5], 0.918 (inactive); in [6] it was 0.551 (inactive); in [7] it was 0.65. Further, the z-score in assay [8] was 0.808 (inactive); in assay [9], 0.49 (inactive); in assay [10], 0.0715; in [11], -0.53; in assay [12], -0.246; in [13] it was -0.209. In addition, the z-score is 0.471 in [14]; -0.253 in assay [15]; -0.659 in assay [16]; -0.293 (inactive) in [17]; -0.578 in assay [18]; -0.47 in assay [19]. In assay [20], the z-score is -0.948 (inactive). The same molecule yielded a composite z-score in assay [2] of -0.231.
Consider `O=P(NCC1(CC2(c3ccccc3)CO2)CC1)(c1ccccc1)c1ccccc1` (stereo not given), for which the z-score in assay [1] is -0.569 (inactive); in [3], 0.0174 (inactive); in [4], -0.505 (inactive); in assay [5], 0.424 (inactive); in assay [6], 0.297 (inactive); in [7], -0.242. Further, the z-score in assay [8] was -0.024 (inactive); in [9], 0.266 (inactive); in assay [10], -2.9; in assay [11] it was -1.08; in [12], -0.933; in [13] it was 0.676. Also, the z-score is 0.116 in assay [14]; 0.0906 in assay [15]; -0.187 in assay [16]; 0.48 (inactive) in assay [17]; 0.125 in [18]; -0.792 in assay [19]. In addition, the z-score in assay [20] is 0.316 (inactive). Moreover, in assay [2], the composite z-score was determined as 0.315.
Regarding `O=C(NCC(O)CO)[C@@]1(Cc2ccccc2)N=C(c2ccc(OCCCO)cc2)O[C@H]1c1ccccc1` (stereo not given in full), the z-score in assay [1] was 0.931 (inactive); in assay [3], 19.8 (active); in [4] it was 3.69 (inactive); in [5] it was 1.88 (inactive); in [6] it was 1.28 (inactive); in [7], -0.142. Moreover, the z-score was -0.513 (inactive) in [8]; 1.63 (inactive) in [9]; 1.16 in assay [10]; -0.125 in assay [11]; 1.2 in assay [12]; -0.266 in assay [13]. The z-score was -1.93 in assay [14]; -0.0748 in [15]; 0.4 in [16]; 0.366 (inactive) in [17]; -0.392 in assay [18]; -0.223 in assay [19]. For the same molecule, in assay [20], the z-score was 0.564 (inactive). In [2], this molecule had a composite z-score of 0.828.
`CCCC[C@@H]1C[C@H]1[C@@H](NC(=O)c1ccccc1)c1ccccc1`: the z-score in assay [1] is -1.39 (inactive); in assay [3], 0.713 (inactive); in assay [4] it was 0.803 (inactive); in assay [5], 0.13 (inactive); in assay [6], 0.888 (inactive); in [7], -0.943. Besides, the z-score in assay [8] is -0.289 (inactive); in [9], -1.21 (inactive); in assay [10] it was 1.98; in assay [11], -1.2; in [12], -0.902; in [13] it was -1.02. Besides, the z-score in assay [14] was -1.43; in [15], -1.48; in assay [16], -2.36; in [17], -1.07 (inactive); in assay [18], 0.203; in assay [19] it was -1.25. In addition, the z-score in assay [20] is -0.324 (inactive). In [2], this molecule came in with a composite z-score of 1.43.
As to `CC(C)(C)OC(=O)CC[C@@]1(C(N)=O)N=C(c2ccc(OCCCO)cc2)O[C@@H]1c1ccccc1N=[N+]=[N-]`, the z-score is 1.3 (inactive) in assay [1]; 30.8 (active) in [3]; 31.3 (active) in assay [4]; 2.05 (inactive) in assay [5]; 2.73 (inactive) in assay [6]; -0.207 in assay [7]. Moreover, the z-score in [8] is 1.57 (inactive); in assay [9], -0.154 (inactive); in assay [10], -1.44; in assay [11] it was 1.37; in assay [12], 0.337; in assay [13], 2.25. Moreover, the z-score is 1.46 in assay [14]; 0.415 in assay [15]; 0.221 in [16]; 0.951 (inactive) in [17]; -0.892 in assay [18]; -0.706 in assay [19]. Besides, in [20], the z-score was -0.763 (inactive). The molecule also displayed a composite z-score in assay [2] of 0.224.
